Several values for one entry are separate records, joined by “and”; a condition that tells them apart may be missing. Equal entries are not always repeated. Screen size: about 5,500 compounds; about 2,000 (36%) were called active. Inconclusive results (about 18%) are left out. No stated cut-off is given here; in the data, active means normalized growth mostly below about 0.91 (no sharp cut-off); inconclusive means no clear call, values can overlap the other calls; inactive means mostly above about 0.92. The list shows a part of the results.
Test: chemical genetic growth profiling, strain panel (AID 1159580);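 further: tested at 20 µM; growth read once vehicle control cultures reached saturation at 30 °C; 1 = growth at the plate median or of vehicle wells; lower values mean less growth of the strain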
Conditions: S. cerevisiae deletion strains, growth OD

Measured: normalized growth

CC1(C)CC[C@]2(C(=O)O)CC[C@]3(C)C(=CCC4[C@@]5(C)CC[C@@H](O)C(C)(C)C5CC[C@]43C)C2C1 (stereo partly drawn)
active: locus YKL009W, strain mrt4, active compounds read low 1.45 [resistant] | locus YKL068W, active compounds read low 1.21 [resistant] | locus YKL085W, strain MDH1 (second series), active compounds read low 1.09 [resistant] | locus YKL085W, strain MDH1, active compounds read low 1.09 [resistant]
inactive: locus YAL021C, strain ccr4, active compounds read low 1.02 | locus YAL026C, strain drs2, active compounds read low 1.01 | locus YAL030W, strain snc1, active compounds read low 1.03 | locus YBL061C, strain skt5, active compounds read low 1.01 | locus YBR009C, strain hhf1, active compounds read low 0.995 | locus YBR021W, strain FUR4, active compounds read low 1.02 | locus YBR023C, strain chs3, active compounds read low 1.01 | locus YBR171W, strain sec66, active compounds read low 1.05 | locus YBR229C, strain ROT2, active compounds read low 1.01 | locus YBR231C, strain swc5, active compounds read low 1.02 | locus YBR279W, strain paf1, active compounds read low 1.01 | locus YCL011C, strain gbp2, active compounds read low 1.01 | locus YCL016C, strain dcc1, active compounds read low 1.03 | locus YCL029C, strain bik1, active compounds read low 1.01 | locus YCL069W, strain vba3, active compounds read low 1.02 | locus YCR088W, strain abp1, active compounds read low 1.01 | locus YDL005C, strain med2, active compounds read low 1.03 | locus YDL035C, strain GPR1, active compounds read low 1.01 | locus YDL040C, strain nat1, active compounds read low 1.01 | locus YDL074C, strain BRE1, active compounds read low 1.06 | locus YDL101C, strain DUN1, active compounds read low 1.02 | locus YDL134C, strain PPH21, active compounds read low 1.04 | locus YDL185W, strain tfp1, active compounds read low 1.02 | locus YDR001C, strain nth1, active compounds read low 1.01 | locus YDR069C, strain doa4, active compounds read low 1.05 | locus YDR101C, strain arx1, active compounds read low 0.991 | locus YDR137W, strain rgp1, active compounds read low 1.07 | locus YDR150W, strain NUM1, active compounds read low 1.01 | locus YDR159W, strain sac3, active compounds read low 1.04 | locus YDR162C, strain NBP2, active compounds read low 1.05 | locus YDR195W, strain ref2 0.987 | locus YDR297W, strain sur2, active compounds read low 1 | locus YDR318W, strain mcm21, active compounds read low 1.02 | locus YDR334W, strain swr1, active compounds read low 1.03 | locus YDR335W, strain msn5, active compounds read low 1.02 | locus YDR388W, active compounds read low 1.02 | locus YDR392W, strain spt3, active compounds read low 1.03 | locus YDR502C, strain sam2, active compounds read low 1.02 | locus YEL003W, strain gim4, active compounds read low 1.02 | locus YEL037C, strain rad23, active compounds read low 1.01 | locus YEL061C, strain CIN8 (second series), active compounds read low 1 | locus YER015W, strain faa2, active compounds read low 1.01 | locus YER016W, strain bim1, active compounds read low 1.03 | locus YER110C, active compounds read low 1.02 | locus YER111C, strain swi4, active compounds read low 1.01 | locus YER155C, strain BEM2 (second series), active compounds read low 1.02 | locus YER155C, strain BEM2, active compounds read low 1.01 | locus YER167W, strain BCK2, active compounds read low 1.01 | locus YFR010W, strain ubp6, active compounds read low 1.01 | locus YGL078C, strain dbp3, active compounds read low 1.04 | locus YGL086W, strain mad1, active compounds read low 1.03 | locus YGL167C, strain pmr1, active compounds read low 1.03 | locus YGL173C, strain kem1, active compounds read low 1.02 | locus YGL227W, strain vid30, active compounds read low 1.01 | locus YGL240W, strain doc1, active compounds read low 1.03 | locus YGL248W, strain PDE1, active compounds read low 1.02 | locus YGL253W, strain hxk2, active compounds read low 1.01 | locus YGR135W, strain pre9, active compounds read low 1.02 | locus YGR229C, strain SMI1, active compounds read low 1.05 | locus YGR252W, strain gcn5, active compounds read low 0.944 | locus YHR013C, strain ard1, active compounds read low 1.04 | locus YHR027C, strain rpn1, active compounds read low 1.02 | locus YHR030C, strain SLT2, active compounds read low 1.01 and 1.02 | locus YHR079C, strain IRE1 (second series), active compounds read low 1.01 | locus YHR079C, strain IRE1, active compounds read low 1.05 | locus YHR094C, strain hxt1, active compounds read low 1.01 | locus YHR129C, strain ARP1, active compounds read low 1.01 | locus YHR142W, strain chs7, active compounds read low 1.02 | locus YHR200W, strain rpn10, active compounds read low 1.01 | locus YIL066C, strain RNR3, active compounds read low 1.03 | locus YIL073C, strain SPO22, active compounds read low 1.05 | locus YIL125W, strain kgd1, active compounds read low 1.01 | locus YJL092W, strain hpr5, active compounds read low 1.02 | locus YJL095W, strain BCK1 (second series), active compounds read low 1.03 | locus YJL095W, strain BCK1, active compounds read low 1.05 and 1.02 | locus YJL115W, strain asf1, active compounds read low 1.01 | locus YJL129C, strain trk1, active compounds read low 1.04 | locus YJL134W, strain LCB3, active compounds read low 1.01 | locus YJL154C, strain vps35, active compounds read low 1.01 | locus YJL164C, strain tpk1, active compounds read low 1.02 | locus YJL166W, strain qcr8, active compounds read low 1.02 | locus YJL168C, strain set2, active compounds read low 1.02 | locus YJL187C, strain SWE1 (second series), active compounds read low 1.04 | locus YJR043C, strain POL32, active compounds read low 1 | locus YJR066W, strain TOR1, active compounds read low 0.982 | locus YKL160W, strain elf1, active compounds read low 1.02 | locus YKL190W, strain CNB1, active compounds read low 1.02 | locus YKR001C, strain vps1, active compounds read low 0.993 | locus YKR026C, strain gcn3, active compounds read low 1.02 | locus YKR091W, strain srl3, active compounds read low 1.02 | locus YLL001W, strain dnm1, active compounds read low 1.01 | locus YLL026W, active compounds read low 1.02 | locus YLL041C, strain sdh2, active compounds read low 1.02 | locus YLR027C, strain aat2, active compounds read low 1.01 | locus YLR039C, strain RIC1, active compounds read low 1.11 | locus YLR058C, strain SHM2, active compounds read low 1.02 | locus YLR102C, strain apc9, active compounds read low 1.02 | locus YLR113W, strain HOG1, active compounds read low 0.951 | locus YLR221C, strain rsa3, active compounds read low 1 | locus YLR258W, strain gsy2, active compounds read low 1.01 | locus YLR262C, strain YPT6 (second series), active compounds read low 0.984 | locus YLR262C, strain YPT6, active compounds read low 1.1 | locus YLR268W, strain sec22, active compounds read low 0.986 | locus YLR320W, strain mms22, active compounds read low 1.01 | locus YLR342W, strain FKS1 (second series), active compounds read low 0.964 | locus YLR342W, strain FKS1, active compounds read low 1.01 | locus YLR357W, strain rsc2, active compounds read low 1.03 | locus YLR370C, strain arc18, active compounds read low 1 | locus YLR371W, strain rom2, active compounds read low 0.992 | locus YLR384C, strain iki3, active compounds read low 1.02 | locus YLR418C, strain cdc73, active compounds read low 1.09 | locus YML016C, strain PPZ1, active compounds read low 1.01 | locus YML032C, strain rad52, active compounds read low 0.991 | locus YML120C, strain ndi1, active compounds read low 1.01 | locus YML124C, strain tub3, active compounds read low 1.01 | locus YMR058W, strain fet3, active compounds read low 1.02 | locus YMR078C, strain ctf18, active compounds read low 1.02 | locus YMR125W, strain sto1, active compounds read low 1.04 | locus YMR129W, active compounds read low 1.01 | locus YMR205C, strain PFK2, active compounds read low 1.03 | locus YMR223W, strain ubp8, active compounds read low 1.02 | locus YMR231W, strain pep5, active compounds read low 1.02 | locus YMR307W, strain GAS1, active compounds read low 0.976 | locus YNL067W, strain RPL9B, active compounds read low 1.05 | locus YNL071W, strain lat1, active compounds read low 1 | locus YNL128W, strain TEP1, active compounds read low 1.03 | locus YNL183C, strain NPR1, active compounds read low 0.994 | locus YNL209W, strain ssb2, active compounds read low 1.01 | locus YNL233W, strain BNI4, active compounds read low 1.03 | locus YNL248C, strain rpa49, active compounds read low 1.01 | locus YNL250W, strain rad50, active compounds read low 1.04 | locus YNL271C, strain bni1, active compounds read low 1.03 | locus YNL298W, strain CLA4, active compounds read low 1.07 | locus YNL307C, strain MCK1, active compounds read low 1.03 | locus YNL322C, strain KRE1 (second series), active compounds read low 1.04 | locus YNR049C, strain mso1, active compounds read low 1.02 | locus YNR052C, strain pop2, active compounds read low 1.03 | locus YOL012C, strain htz1 1.33 | locus YOL147C, strain pex11, active compounds read low 1 | locus YOR001W, strain rrp6, active compounds read low 1.02 | locus YOR061W, strain CKA2, active compounds read low 1.02 | locus YOR069W, strain VPS5, active compounds read low 1.02 | locus YOR070C, strain gyp1, active compounds read low 1.03 | locus YOR080W, strain dia2, active compounds read low 1.01 | locus YOR083W, strain WHI5, active compounds read low 1.02 | locus YOR106W, strain vam3, active compounds read low 1.03 | locus YOR136W, strain idh2, active compounds read low 1.01 | locus YOR144C, strain elg1, active compounds read low 1.01 | locus YOR184W, strain ser1, active compounds read low 1.03 | locus YOR231W, strain MKK1, active compounds read low 0.997 | locus YOR265W, strain rbl2, active compounds read low 1.02 | locus YOR270C, strain vph1, active compounds read low 0.997 | locus YOR290C, strain snf2, active compounds read low 1.02 | locus YOR316C, strain cot1, active compounds read low 1.01 | locus YPL051W, strain arl3, active compounds read low 1 | locus YPL078C, strain atp4, active compounds read low 1.04 | locus YPL106C, strain sse1, active compounds read low 1.03 | locus YPL240C, strain hsp82, active compounds read low 1.01 | locus YPL256C, strain CLN2, active compounds read low 1.05 | locus YPR119W, strain clb2, active compounds read low 1.01 | locus YPR141C, strain kar3, active compounds read low 1.02 | locus YPR163C, strain tif3, active compounds read low 1.02 | locus YPR167C, strain met16, active compounds read low 1.03 | strain wtn01, active compounds read low 1

Reference: PubChem BioAssay AID1159580 (chemical genetic matrix, 2015)
